# Data as given in ChEMBL document CHEMBL4296182, “CO-ADD screening of NIH NCI Diversity Set V”.
# System: Staphylococcus aureus
# Assay: Antibacterial activity against Staphylococcus aureus MRSA ATCC 43300 (CO-ADD:GP_020); MIC in CAMBH media using NBS plates, by Resazurin F(560/590)
# Assay type: functional
# Conditions: Concentration 20 uM, ASSAY_TEST Inhibition of Bacterial Growth, detection method Resazurin, Fluorescence (ex560/em590), MEDIA CAMHB, plate type 384well, CORNING #3640, time 18 hr
row,Compound,Inhibition [%]
1,S=C(Nc1ccccc1)c1ccccn1,3.41
2,CCSc1nc(C)cc(S)n1,8.56
3,Cc1cc(=O)n2nc(-c3ccc(C(C)(C)C)cc3)cc2[nH]1,15.3
4,Cc1nc(N)nc(Cl)c1CCC1OCCO1,7.04
5,CCCNC(=O)c1ccccc1C(=O)NC1(C(=O)NCCC)CCCC1,14.23
6,COc1ccc2c(C)cc(C)nc2n1,4.34
7,Cc1c(NC(=O)Nc2c(Cl)cccc2Cl)c(=O)n(-c2ccccc2)n1C,9.25
8,CSc1cccc(NC(=O)Nc2nc3c(C)cccc3s2)c1,-3.9
9,COc1ccc2c(c1)CCCN2C(=N)Nc1ccc(Cl)cc1,-10.2
10,COc1ccc(NC(=O)c2cc3ccc4c5ccccc5[nH]c4c3cc2O)cc1,16.09
11,NC(=S)NC(=O)c1ccccc1,15.19
12,Cc1ccc(-c2cssc2=S)cc1,-26.91
13,O=C(Nc1ccc2ncccc2c1)Nc1ccc2ncccc2c1,9.01
14,Nc1ccc(C(=O)Nc2cccc(N)c2)cc1,4.61
15,CCOC(=O)c1c(C)nc(C)c(C(=O)OCC)c1-c1ccc(OC)cc1,0.94
16,CC(C)COc1nc2c(c(=O)n(C)c(=O)n2C)n1C,-1.72
17,CN1C(=O)c2ccccc2Cc2c(NCc3ccccc3)ncnc21,11.35
18,Nc1ccnn1-c1ccccc1,7.55
19,COc1ccc(/N=N/c2ccc(N)nc2N)cc1,0.3
20,CCOC(=O)c1nc(SC)n(C)c1C(=O)OCC,10.21

row,Compound,Inhibition [%]
1,O=C(O)c1ccccc1C(=O)Nc1cccc([N+](=O)[O-])c1,-4.11
2,Cn1c(=O)c2c(ncn2CCOC(=O)C(C)(C)Oc2ccc(Cl)cc2)n(C)c1=O [THEOFIBRATE],-5.55
3,Nc1ccccc1-n1nc2ccc3ccccc3c2n1,-2.24
4,OC(c1ccccc1)(c1ccccc1)c1nccn1-c1ccccc1,0.11
5,O=C(Nc1ccc(Br)c2ccccc12)c1ccc2ccccc2c1O,0.57
6,CC1(C)N=C(N)N=C(N)N1c1cccc(CN)c1.CCS(=O)(=O)O,8.6
7,COc1cc(C(=O)C(=O)c2cc(OC)c(O)c(OC)c2)cc(OC)c1O,3.22
8,CCCCOc1ccc(NC(=O)Nc2nnc(C)s2)cc1,12.15
9,OC(COc1cccc2ccccc12)CN1CCN(c2ccccc2Cl)CC1 (centres undefined),-4.97
10,O=C(/C=C/c1ccc(Cl)s1)c1ccc(Cl)s1,14.77
11,O=C(Oc1cccnc1O)c1cccc(Cl)c1,-7.64
12,O=C(Nc1cccc2ccccc12)c1ccccc1,1.57
13,COc1ccc(/N=N/c2c(N)n[nH]c2N)cc1,9.98
14,CC(O)(c1ccccc1)C(c1ccccc1)C1CCCCN1 (centres undefined),9.45
15,CC1=CN2C(c3cccc([N+](=O)[O-])c3)=NON(c3ccc(C)cn3)C2C=C1 (centres undefined),16.79
16,NNC(=O)c1nnsc1-c1csnn1,-28.09
17,Cc1ccc(C2C=CC(C#N)=CN2Cc2ccccc2)cc1 (centres undefined),18.9
18,Cc1csc(/N=N/c2ccc(N(C)C)cc2)[n+]1[O-],7.37
19,Clc1ccccc1-c1nc(-c2ccncc2)no1 [PIFEXOLE],2.18
